# According to ChEMBL document CHEMBL2218924, “A broad activity screen in support of a chemogenomic map for kinase signalling research and drug discovery” (Biochem J, 2013):
# Target: Mitogen-activated protein kinase 1 (Homo sapiens) (UniProt P28482)
# Conditions: at 1 µM
# Mitogen-activated protein kinase 1 (Homo sapiens), sequence (P28482 whole entry): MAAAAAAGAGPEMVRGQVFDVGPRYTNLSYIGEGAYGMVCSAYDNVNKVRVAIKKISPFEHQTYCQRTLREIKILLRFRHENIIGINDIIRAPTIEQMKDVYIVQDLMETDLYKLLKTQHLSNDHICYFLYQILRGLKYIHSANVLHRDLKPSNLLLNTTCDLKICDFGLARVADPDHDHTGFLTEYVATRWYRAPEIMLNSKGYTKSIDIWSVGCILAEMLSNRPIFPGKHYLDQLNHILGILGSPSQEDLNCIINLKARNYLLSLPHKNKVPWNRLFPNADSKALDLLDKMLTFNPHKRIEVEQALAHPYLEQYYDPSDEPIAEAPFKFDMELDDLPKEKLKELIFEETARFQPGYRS
row,SMILES,residual activity [%]
1,CCC(=O)Nc1ccc2ncnc(Nc3cccc(Br)c3)c2c1,93
2,O=C(Nc1cccc(Nc2cc(Nc3cccc(C(F)(F)F)c3)ncn2)c1)C1CC1,102
3,O=[N+]([O-])c1ccc(-c2nc(-c3ccc(F)cc3)c(-c3ccncc3)[nH]2)cc1,113
4,O=c1c2ccccc2[nH]c(=S)n1CCN1CCC(=C(c2ccc(F)cc2)c2ccc(F)cc2)CC1,103
5,COc1cc2ncnc(Nc3ccc(NC(=O)c4ccccc4)cc3)c2cc1OC,103
6,COc1ccc(OC)c2c(=S)c3ccccc3[nH]c12,111
7,O=C(O)c1ccc2c3c1cccc3c(=O)n1c3ccccc3nc21,123
8,Cn1cnc2cc3c(Nc4cccc(Br)c4)ncnc3cc21,107
9,COc1ccc(S(=O)(=O)N(CCO)c2ccccc2CN(C)C/C=C/c2ccc(Cl)cc2)cc1,111
10,CNc1cc2c(Nc3cccc(Br)c3)ncnc2cn1,102
11,COc1cc2ncnc(N3CCN(C(=O)Nc4ccc(Oc5ccccc5)cc4)CC3)c2cc1OC,106
12,O=C(Nc1cccc(Nc2nccc(Nc3cccc(C(F)(F)F)c3)n2)c1)C1CC1,89
13,c1ccc(-c2n[nH]cc2-c2ccnc3ccccc23)nc1,96
14,O=c1cc(-c2cccc3c2Sc2ccccc2S3)oc(N2CCOCC2)c1,107
15,O=Nc1c(-c2c(O)[nH]c3ccccc23)[nH]c2ccccc12,104
16,Nc1n[nH]c2nnc(-c3c(-c4ccccc4)nn4ccccc34)cc12,68
17,CC(=O)O/N=C1\C(=C2\C(=O)Nc3cc(Br)ccc32)Nc2ccccc21,105

# Target: Mitogen-activated protein kinase 1 (Homo sapiens) (UniProt P28482)
# Conditions: at 10 µM
row,SMILES,residual activity [%]
1,NC(=O)c1ccc2[nH]c(-c3ccc(Oc4ccc(Cl)cc4)cc3)nc2c1,99
2,Cc1nc(-c2ccccc2)c(-c2ccncc2)o1,100
3,CCOc1cc2ncnc(Nc3cccc(Br)c3)c2cc1OCC,77
4,CC(C)n1cnc2/c(=N/c3cccc(Cl)c3)nc(NCCO)[nH]c21,78
5,Nc1nc(Nc2ccc(S(N)(=O)=O)cc2)nn1C(=S)Nc1c(F)cccc1F,3
6,Cc1ccc(S(=O)(=O)/C=C/C#N)cc1,110
7,Ic1cccc(CSc2nnc(-c3ccncc3)o2)c1,83
8,O=C1NC(=O)c2c1c1c3ccccc3[nH]c1c1[nH]c3cc(Br)ccc3c21,99
9,O=C1NC(=O)/C(=C\c2ccc3nccnc3c2)S1,96
10,CCN(CC)CCCCN1c2ccccc2Oc2ccc(Cl)cc21,104
11,COc1cccc(-c2cc(=O)c3ccccc3o2)c1N,96
12,O=C1c2ccccc2-[n+]2ccc3c([nH]c4ccccc43)c21,108
13,Oc1ccc(-c2nc(-c3ccc(F)cc3)c(-c3ccncc3)[nH]2)cc1,98
14,Cc1nc2cc3nc(-c4cccs4)cnc3cc2n1C,103
15,COc1ccc(C(=O)Nc2sc3c(c2C(N)=O)CCCC3)cc1OC,109
16,Cn1cc(/C=C2\C(=O)Nc3ccc(S(N)(=O)=O)cc32)c2ccccc21,103
17,Nc1ccc2ncnc(NCCc3ccc(Oc4ccccc4)cc3)c2c1,86
18,CO[C@H]1C[C@@H]2CC[C@@H](C)[C@@](O)(O2)C(=O)C(=O)N2CCCC[C@H]2C(=O)O[C@H]([C@H](C)C[C@@H]2CC[C@@H](O)[C@H](OC)C2)CC(=O)[C@H](C)/C=C(\C)[C@@H](O)[C@@H](OC)C(=O)[C@H](C)C[C@H](C)/C=C/C=C/C=C/1C,101

row,SMILES,residual activity [%]
1,CCC(=O)Nc1ccc2ncnc(Nc3cccc(Br)c3)c2c1,94
2,O=C(Nc1cccc(Nc2cc(Nc3cccc(C(F)(F)F)c3)ncn2)c1)C1CC1,103
3,O=[N+]([O-])c1ccc(-c2nc(-c3ccc(F)cc3)c(-c3ccncc3)[nH]2)cc1,109
4,O=c1c2ccccc2[nH]c(=S)n1CCN1CCC(=C(c2ccc(F)cc2)c2ccc(F)cc2)CC1,80
5,COc1cc2ncnc(Nc3ccc(NC(=O)c4ccccc4)cc3)c2cc1OC,103
6,COc1ccc(OC)c2c(=S)c3ccccc3[nH]c12,101
7,O=C(O)c1ccc2c3c1cccc3c(=O)n1c3ccccc3nc21,96
8,Cn1cnc2cc3c(Nc4cccc(Br)c4)ncnc3cc21,95
9,COc1ccc(S(=O)(=O)N(CCO)c2ccccc2CN(C)C/C=C/c2ccc(Cl)cc2)cc1,103
10,CNc1cc2c(Nc3cccc(Br)c3)ncnc2cn1,96
11,COc1cc2ncnc(N3CCN(C(=O)Nc4ccc(Oc5ccccc5)cc4)CC3)c2cc1OC,105
12,O=C(Nc1cccc(Nc2nccc(Nc3cccc(C(F)(F)F)c3)n2)c1)C1CC1,84
13,c1ccc(-c2n[nH]cc2-c2ccnc3ccccc23)nc1,109
14,O=c1cc(-c2cccc3c2Sc2ccccc2S3)oc(N2CCOCC2)c1,100
15,O=Nc1c(-c2c(O)[nH]c3ccccc23)[nH]c2ccccc12,103
16,Nc1n[nH]c2nnc(-c3c(-c4ccccc4)nn4ccccc34)cc12,13
17,CC(=O)O/N=C1\C(=C2\C(=O)Nc3cc(Br)ccc32)Nc2ccccc21,93
